# In PubChem BioAssay AID1159580 (chemical genetic matrix, 2015):
# Out of some 5,500 compounds screened, about 2,000 (36%) were called active. Another 18% or so got no clear call; they are omitted. The list shows a part of the results. Unmarked numbers belong to inactive results. Cut-off read from the data, not from the text of the source: active = normalized growth mostly below about 0.91 (no sharp cut-off); inconclusive = no clear call, values can overlap the other calls; inactive = mostly above about 0.92.
# Assay: chemical genetic growth profiling, strain panel (AID 1159580);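 note: tested at 20 µM; growth read once vehicle control cultures reached saturation at 30 °C; 1 = growth at the plate median or of vehicle wells; lower values mean less growth of the strain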
# Details: S. cerevisiae deletion strains, growth OD
# [1] = locus YAL013W, strain DEP1, stronger effect = lower value
# [2] = locus YBR229C, strain ROT2, stronger effect = lower value
# [3] = locus YDL101C, strain DUN1, stronger effect = lower value
# [4] = locus YDR150W, strain NUM1, stronger effect = lower value
# [5] = locus YEL061C, strain CIN8, stronger effect = lower value
# [6] = locus YGR078C, strain PAC10, stronger effect = lower value
# [7] = locus YHR030C, strain SLT2, stronger effect = lower value
# [8] = locus YHR087W, strain rtc3, stronger effect = lower value
# [9] = locus YJR043C, strain POL32, stronger effect = lower value
# [10] = locus YJR075W, strain HOC1, stronger effect = lower value
# [11] = locus YLR039C, strain RIC1, stronger effect = lower value
# [12] = locus YLR058C, strain SHM2 (second series), stronger effect = lower value
# [13] = locus YLR085C, strain ARP6, stronger effect = lower value
# [14] = locus YLR262C, strain YPT6, stronger effect = lower value
# [15] = locus YML094W, strain GIM5, stronger effect = lower value
# [16] = locus YMR219W, strain ESC1, stronger effect = lower value
# [17] = locus YMR263W, strain SAP30, stronger effect = lower value
# [18] = locus YNL128W, strain TEP1, stronger effect = lower value
# [19] = locus YNL153C, strain GIM3, stronger effect = lower value
# [20] = locus YNL298W, strain CLA4 (second series), stronger effect = lower value
# [21] = locus YNL322C, strain KRE1, stronger effect = lower value
# [22] = locus YNR030W, strain Alg12, stronger effect = lower value
# [23] = locus YPL055C, strain LGE1, stronger effect = lower value
# [24] = locus YPL241C, strain CIN2, stronger effect = lower value
# [25] = locus YPR135W, strain CTF4, stronger effect = lower value
structure (smiles),measurement,setting,value
Clc1ccc(Sc2ncnc3ccsc23)cc1,normalized growth,[1],0.919 (active)
same,normalized growth,[2],0.893 (active)
same,normalized growth,[3],0.959
same,normalized growth,[4],0.911
same,normalized growth,[5],0.81 (active)
same,normalized growth,[6],0.885 (active)
same,normalized growth,[7],0.502 (active)
same,normalized growth,[8],0.809 (active)
same,normalized growth,[9],0.866 (active)
same,normalized growth,[10],0.768 (active)
same,normalized growth,"locus YKL190W, strain CNB1, stronger effect = lower value",0.863 (active)
same,normalized growth,[11],0.941
same,normalized growth,[12],0.877 (active)
same,normalized growth,[13],0.352 (active)
same,normalized growth,[14],1.1
same,normalized growth,[15],0.814 (active)
same,normalized growth,[16],0.885 (active)
same,normalized growth,[17],0.94
same,normalized growth,[18],0.934
same,normalized growth,[19],0.924 (active)
same,normalized growth,[20],0.777 (active)
same,normalized growth,[21],0.922 (active)
same,normalized growth,[22],0.705 (active)
same,normalized growth,"locus YOL006C, strain TOP1, stronger effect = lower value",0.516 (active)
same,normalized growth,[23],0.682 (active)
same,normalized growth,[24],0.66 (active)
same,normalized growth,[25],0.451 (active)
O=c1[nH]cnc2ccsc12,normalized growth,[1],1.01
same,normalized growth,[2],1.02
same,normalized growth,"locus YCL061C, strain MRC1, stronger effect = lower value",0.998
same,normalized growth,[3],1
same,normalized growth,[4],1.03
same,normalized growth,[5],1.02
same,normalized growth,[6],0.998
same,normalized growth,[7],1.05
same,normalized growth,[8],1
same,normalized growth,[9],0.996
same,normalized growth,[10],1.03
same,normalized growth,[11],0.985
same,normalized growth,[12],1.03
same,normalized growth,[13],1.04
same,normalized growth,[14],0.982
same,normalized growth,[15],1.03
same,normalized growth,[16],1.01
same,normalized growth,[17],1.04
same,normalized growth,[18],1.02
same,normalized growth,[19],1.02
same,normalized growth,[20],1.01
same,normalized growth,[21],0.993
same,normalized growth,[22],1.01
same,normalized growth,[23],1.09
same,normalized growth,[24],1.02
same,normalized growth,[25],1.34
Clc1ccc(SCc2ccsc2-c2ncns2)cc1,normalized growth,"locus YAR019C, strain CDC15, stronger effect = lower value",0.98
same,normalized growth,"locus YBL105C, strain PKC1, stronger effect = lower value",0.968
same,normalized growth,"locus YBR135W, strain CKS1, stronger effect = lower value",0.967
same,normalized growth,"locus YBR136W, strain MEC1, stronger effect = lower value",0.968
same,normalized growth,"locus YBR160W, strain CDC28, stronger effect = lower value",0.975
same,normalized growth,"locus YDL017W, strain CDC7, stronger effect = lower value",0.97
same,normalized growth,"locus YDL028C, strain MPS1, stronger effect = lower value",0.971
same,normalized growth,[3],0.954
same,normalized growth,"locus YDL108W, strain KIN28, stronger effect = lower value",0.967
same,normalized growth,"locus YDL132W, strain cdc53, stronger effect = lower value",0.968
same,normalized growth,"locus YDL214C, strain PRR2, stronger effect = lower value",0.965
same,normalized growth,"locus YDR052C, strain DBF4, stronger effect = lower value",0.976
same,normalized growth,"locus YDR054C, strain cdc34, stronger effect = lower value",0.964
same,normalized growth,"locus YDR226W, strain ADK1, stronger effect = lower value",0.968
same,normalized growth,"locus YDR477W, strain SNF1, stronger effect = lower value",0.951
same,normalized growth,"locus YER123W, strain YCK3, stronger effect = lower value",0.897
same,normalized growth,"locus YER133W, strain GLC7, stronger effect = lower value",0.961
same,normalized growth,"locus YFL009W, strain cdc4, stronger effect = lower value",0.964
same,normalized growth,"locus YFL029C, strain CAK1, stronger effect = lower value",0.969
same,normalized growth,"locus YFR003C, strain YPI1, stronger effect = lower value",0.967
same,normalized growth,"locus YFR019W, strain FAB1, stronger effect = lower value",0.906
same,normalized growth,"locus YFR028C, strain CDC14, stronger effect = lower value",0.96
same,normalized growth,"locus YGR040W, strain KSS1, stronger effect = lower value",0.946
same,normalized growth,"locus YGR052W, strain FMP48, stronger effect = lower value",1.04
same,normalized growth,"locus YGR092W, strain DBF2, stronger effect = lower value",0.914
same,normalized growth,[7],0.933
same,normalized growth,"locus YHR079C, strain IRE1, stronger effect = lower value",0.958
same,normalized growth,"locus YHR082C, strain KSP1, stronger effect = lower value",1
same,normalized growth,"locus YHR205W, strain SCH9, stronger effect = lower value",0.923
same,normalized growth,"locus YIL147C, strain SLN1, stronger effect = lower value",0.973
same,normalized growth,"locus YJL095W, strain BCK1, stronger effect = lower value",0.972
same,normalized growth,"locus YJL128C, strain PBS2, stronger effect = lower value",0.961
same,normalized growth,"locus YJL157C, strain FAR1, stronger effect = lower value",0.963
same,normalized growth,"locus YJR016C, strain ILV3, stronger effect = lower value",0.977
same,normalized growth,"locus YJR066W, strain TOR1 (second series), stronger effect = lower value",0.933
same,normalized growth,"locus YJR066W, strain TOR1, stronger effect = lower value",0.955
same,normalized growth,"locus YKL048C, strain ELM1, stronger effect = lower value",0.971
same,normalized growth,"locus YKL067W, strain YNK1, stronger effect = lower value",0.972
same,normalized growth,"locus YKL101W, strain HSL1, stronger effect = lower value",0.976
same,normalized growth,"locus YKL193C, strain SDS22, stronger effect = lower value",0.969
same,normalized growth,"locus YKL203C, strain TOR2, stronger effect = lower value",0.992
same,normalized growth,"locus YLR113W, strain HOG1, stronger effect = lower value",0.923
same,normalized growth,"locus YLR133W, strain CKI1, stronger effect = lower value",0.973
same,normalized growth,"locus YLR403W, strain SFP1, stronger effect = lower value",0.927
same,normalized growth,"locus YML070W, strain DAK1, stronger effect = lower value",0.963
same,normalized growth,"locus YMR001C, strain CDC5, stronger effect = lower value",0.968
same,normalized growth,"locus YMR205C, strain PFK2 (second series), stronger effect = lower value",0.955
same,normalized growth,"locus YMR277W, strain FCP1, stronger effect = lower value",0.973
same,normalized growth,"locus YNL006W, strain LST8, stronger effect = lower value",0.969
same,normalized growth,"locus YNL020C, strain ARK1, stronger effect = lower value",0.975
same,normalized growth,"locus YNL161W, strain CBK1, stronger effect = lower value",0.972
same,normalized growth,"locus YNL183C, strain NPR1, stronger effect = lower value",0.947
same,normalized growth,"locus YNL207W, strain RIO2, stronger effect = lower value",0.981
same,normalized growth,"locus YNL222W, strain SSU72, stronger effect = lower value",0.977
same,normalized growth,"locus YNL307C, strain MCK1 (second series), stronger effect = lower value",0.948
same,normalized growth,"locus YOL078W, strain AVO1, stronger effect = lower value",0.975
same,normalized growth,"locus YOL136C, strain PFK27, stronger effect = lower value",0.966
same,normalized growth,"locus YOR061W, strain CKA2, stronger effect = lower value",0.947
same,normalized growth,"locus YOR119C, strain RIO1, stronger effect = lower value",0.958
same,normalized growth,"locus YOR231W, strain MKK1, stronger effect = lower value",0.964
same,normalized growth,"locus YOR329C, strain SCD5, stronger effect = lower value",0.975
same,normalized growth,"locus YPL031C, strain PHO85, stronger effect = lower value",0.947
same,normalized growth,"locus YPL153C, strain RAD53, stronger effect = lower value",0.958
same,normalized growth,"locus YPL204W, strain HRR25, stronger effect = lower value",0.934
same,normalized growth,"locus YPL209C, strain IPL1, stronger effect = lower value",0.972
same,normalized growth,"locus YPL256C, strain CLN2, stronger effect = lower value",0.916
same,normalized growth,"locus YPR025C, strain CCL1, stronger effect = lower value",0.968
same,normalized growth,"locus YPR106W, strain ISR1, stronger effect = lower value",0.977
same,normalized growth,"locus YPR111W, strain DBF20, stronger effect = lower value",0.971
same,normalized growth,"strain NNK1, stronger effect = lower value",0.974
same,normalized growth,"strain TSCII, stronger effect = lower value",0.968
COc1cc(CC(C)N)c(OC)cc1I (configuration not stated),normalized growth,"locus YAL040C, strain CLN3, stronger effect = lower value",0.975
same,normalized growth,"locus YCL061C, strain MRC1 (second series), stronger effect = lower value",1
same,normalized growth,"locus YDR363W, strain ESC2, stronger effect = lower value",1.04
same,normalized growth,"locus YER002W, strain NOP16, stronger effect = lower value",1.03
same,normalized growth,[10],1.01
same,normalized growth,"locus YMR307W, strain GAS1, stronger effect = lower value",0.996
same,normalized growth,"locus YNL175C, strain NOP13, stronger effect = lower value",0.995
same,normalized growth,"locus YNL197C, strain WHI3, stronger effect = lower value",1.02
same,normalized growth,"locus YNL224C, strain SQS1, stronger effect = lower value",0.997
same,normalized growth,[21],1
same,normalized growth,"locus YOR083W, strain WHI5 (second series), stronger effect = lower value",0.984
same,normalized growth,[23],1.03
same,normalized growth,[24],0.991
